Compounds with a hit are over-represented: about 22% of the library has one in this group of screens.
CYP2C19 inh: blockers of cytochrome P450 2C19 activity – biochemical, luminescence, ADME assay, primary screen; P33261; CYP2C19 Supersomes, luciferin-H EGE luminescence, 30 min; inhibition, % at 5 µM; 96,000 compounds, 21% hits; AID 778, 2007;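 active means CYP2C19 inhibition above a set limit at 5 µM in the primary screen, cut at about 50% in these data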
Target sequence (P33261 whole entry, looked up): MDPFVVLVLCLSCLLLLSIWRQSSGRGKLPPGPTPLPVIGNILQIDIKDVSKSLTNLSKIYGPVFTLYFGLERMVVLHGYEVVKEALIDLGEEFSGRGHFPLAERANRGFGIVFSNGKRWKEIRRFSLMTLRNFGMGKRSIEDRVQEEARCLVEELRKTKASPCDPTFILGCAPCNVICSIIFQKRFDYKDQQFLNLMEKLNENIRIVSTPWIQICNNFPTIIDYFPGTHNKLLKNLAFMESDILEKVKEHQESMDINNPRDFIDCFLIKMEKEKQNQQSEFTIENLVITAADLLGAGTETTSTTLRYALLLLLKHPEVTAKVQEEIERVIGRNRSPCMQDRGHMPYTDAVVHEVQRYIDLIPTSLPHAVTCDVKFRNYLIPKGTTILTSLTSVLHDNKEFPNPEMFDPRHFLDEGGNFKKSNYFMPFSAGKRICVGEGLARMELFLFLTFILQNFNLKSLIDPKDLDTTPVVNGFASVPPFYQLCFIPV
CYP2C9 inhib: blockers of cytochrome P450 2C9 activity – biochemical, luminescence, ADME assay, primary screen. inhibition, % at 5 µM. P11712. CYP2C9 Supersomes, luciferin-H conversion. 96,000 compounds, 20% hits;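 active means blocking of liver enzyme CYP2C9 beyond about 50% at 5 µM, limit read from the data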
Measles CPE: compounds protecting cells from measles virus cytopathic effect, primary screen, measles RdRp inhibitor project, single point, MLSMR library, absorbance; Measles virus-infected cells, CPE protection; protection (pct of control), % at 4 µM; 140,000 compounds, 1.5% hits; in the data active means protection mostly above about 24%, no sharp cut-off; inactive means mostly below about 26%
CYP2C19 act: human CYP2C19 activators, primary screen, biochemical, luminescence. 96,000 tested, under 10 active. recombinant CYP2C19, luciferin-H EGE luminescence; hits give high values; 0 = fully inhibited enzyme, 1 = untreated enzyme. Cytochrome P450 2C19 (Homo sapiens), P33261. activation factor at 5 µM. AID 1025, 2008;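 active means activation factor of at least 2 at 5 µM in the primary screen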
CYP2C9 act: human CYP2C9 activators, primary screen, biochemical, luminescence. Cytochrome P450 2C9 (Homo sapiens), P11712. recombinant CYP2C9, luciferin-H conversion; hits give high values; factor 1 = untreated enzyme, 0 = blocked. activation factor at 5 µM. 96,000 compounds, 1.4% hits. AID 1024, 2008;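 active means activation factor of 2 or more for CYP2C9 at a 5 µM dose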
Each line names hits and unclear results; the compound was inactive in the other large screens.

Cc1ccc(S(=O)(=O)N[C@@H](CC(C)C)C(=O)NCc2ccco2)cc1	none
CCOC(=O)c1cnc(SCC(=O)Nc2cc(C(F)(F)F)ccc2N2CCOCC2)nc1N	none
CSc1ccc(Cn2nnc(C(=O)Nc3ccc(C)c(C)c3)c2N)cc1	none
CCOc1nc(NCCc2ccc(OC)c(OC)c2)nc(N2CCN(c3ccc(OC)cc3)CC2)n1	none
O=C(Nc1ccc(S(=O)(=O)N2CCOCC2)cc1)c1ccc(CN2CCc3ccccc3C2)cc1	CYP2C9 inhib 55
CCCc1cc(=O)[nH]c(SCC(=O)Nc2c(C)cccc2C)n1	none
CCOc1ccccc1C1CC(c2ccc(Br)cc2)Nc2nc(N)nn21 (stereo not drawn)	CYP2C19 inh 64
O=C(NCCCN1CCN(Cc2ccccc2)CC1)c1nnc(Cc2c(F)cccc2Cl)o1	CYP2C9 inhib 56, Measles CPE 39
COc1ccc(CN2CC34C=CC(O3)C(C(=O)O)C4C2=O)cc1 (stereo not drawn)	none
CCOC(=O)N1CCN(C(=O)c2ccc(N3C(=O)c4ccccc4C3=O)cc2)CC1	none
CC(=O)c1ccc(NC(=O)CCNS(=O)(=O)c2cccc3nonc23)cc1	none
Cc1ccc(OCC(=O)N/N=C/c2cn[nH]c2-c2ccc(Cl)c(Cl)c2)cc1	CYP2C9 inhib 52
CCOC(=O)c1cc(-c2ccc(N)cc2)sc1N	CYP2C19 inh 54, CYP2C9 inhib 59
NC(=O)c1ncc(C(F)(F)F)cc1Oc1cccc(F)c1	none
O=C(Cn1c(=O)sc2ccccc21)NCc1ccco1	CYP2C19 inh 72, CYP2C9 act 4.4
COc1ccc(N2CCN(c3ccc(NC(=O)C4CCCCC4)cc3C#N)CC2)cc1	none
CSCC[C@H](NC(=O)OC(C)(C)C)c1nnc(SCC(=O)Nc2c(C)cccc2C)o1	CYP2C9 inhib 58
CC(C)Sc1nnc([C@H](C)NC(=O)OC(C)(C)C)o1	CYP2C19 inh 57
O=C(NCc1ccc2c(c1)OCO2)C(c1ccco1)N(C(=O)c1csnn1)c1ccccc1 (stereo not drawn)	CYP2C19 inh 75
CCc1ccccc1-n1c(SCC(=O)Nc2ccc3c(c2)OCCO3)nc2[nH]ncc2c1=O	CYP2C19 inh 54, CYP2C9 inhib 61
CC12CCC(c3c(C(=O)O)nn(-c4ccccc4)c31)C2(C)C (stereo not drawn)	none
CCOC(=O)c1sc(NC(=O)CSc2nc(C)cc(-c3ccccc3)n2)c(C#N)c1C	none
COc1cccc(NC(=O)N2CCN(c3ccc(C(F)(F)F)cn3)CC2)c1	none
Cc1nn(-c2ccccc2)c2c1C(c1ccco1)C(C#N)=C(N)O2 (stereo not drawn)	CYP2C9 inhib 79
CCCCSc1nnc(-c2cc(Br)ccc2N)c(=O)[nH]1	none
COc1ccc(-n2ncc3c(=O)n(CC(=O)N4CCCc5ccccc54)cnc32)cc1	none
CC(C)NC(=O)C(Cc1ccccc1)N1C(=O)c2ccccc2C1=O (stereo not drawn)	none (no result: CYP2C19 inh, CYP2C9 inhib, CYP2C19 act, CYP2C9 act)
COc1ccccc1-c1cc(C(=O)NC(C)c2ccccc2)no1 (stereo not drawn)	CYP2C9 act 2.8
CN(C)CCNC(=O)/C=N/O	none (no result: CYP2C19 inh, CYP2C9 inhib, CYP2C19 act, CYP2C9 act)
Cc1cc(C)c(C)c(S(=O)(=O)Nc2ccc(OCC(=O)O)cc2)c1C	CYP2C9 inhib 76.2
O=C(O)CNC(=S)N(Cc1cccs1)C1CCCCC1	none (no result: CYP2C19 inh, CYP2C9 inhib, CYP2C19 act, CYP2C9 act)
C/C=C/Cn1c(SCc2ccc(Cl)cc2)nc2c1c(=O)[nH]c(=O)n2C	CYP2C9 inhib 58
COc1ccc(OC)c(C(=O)c2ccccc2)c1	none (no result: CYP2C19 inh, CYP2C9 inhib, CYP2C19 act, CYP2C9 act)
Cc1c(C)n(C(=O)CSc2nncn2C)c2ccccc12	CYP2C9 act 2.2
Oc1[nH]c2ccccc2c1/C=N/N1CCCCC1	none
CC(C)n1c(C(O)c2ccc3c(c2)OCO3)nc2ccccc21 (stereo not drawn)	CYP2C19 inh 98, CYP2C9 inhib 53
c1ccc(-n2nnnc2SCc2cccc(CSc3nnnn3-c3ccccc3)n2)cc1	none (no result: CYP2C19 inh, CYP2C9 inhib, CYP2C19 act, CYP2C9 act)
Cc1coc(C)c1C(=O)CC1(O)C(=O)Nc2cc(Cl)cc(Cl)c21 (stereo not drawn)	CYP2C19 inh 59.1
Cc1ccc(S(=O)(=O)CNC(=S)c2cccc(C)c2)cc1	CYP2C19 inh 94
COc1ccc(OCc2nnc(SC3CCOC3=O)n2-c2ccccc2)cc1 (stereo not drawn)	CYP2C19 inh 84.4
CC1(C)C(=O)Nc2ccccc2N1C(=O)COc1ncnc2c(Cl)cc(Cl)cc12	CYP2C19 inh 77
CCOc1ccc2nc(SCC(=O)Nc3ccc4c(c3)OCCO4)[nH]c2c1	CYP2C19 inh 61, CYP2C9 inhib 91
OC1(c2ccc(F)cc2)CCN(Cc2ccccc2)C1 (stereo not drawn)	CYP2C19 inh 84.2
CCc1cccc(OCCCn2ccnc2)c1	none (no result: CYP2C19 inh, CYP2C9 inhib, CYP2C19 act, CYP2C9 act)
O=C(c1ccc(CNc2c(N3CCCC3)c(=O)c2=O)cc1)N1CCc2ccccc2C1	CYP2C9 inhib 50.4
CCOC(=O)c1cc(CC)sc1NC(=O)COc1ccc2c(C)cc(=O)oc2c1	none (no result: CYP2C19 inh, CYP2C9 inhib, CYP2C19 act, CYP2C9 act)
COc1ccccc1C1CC(=O)Nc2cc3c(cc21)OCCO3 (stereo not drawn)	CYP2C9 inhib 74
CCC1(C)Cc2ccccc2-c2nc(NCCO)n(-c3ccc(C)cc3)c(=O)c21 (stereo not drawn)	CYP2C19 inh 67
CCCN1C(=O)C2(C(C(=O)c3ccc(C)o3)=C(O)C(=O)N2CCCN2CCOCC2)c2ccccc21 (stereo not drawn)	none
O=C(CN1C(=O)C2C3C=CC(C3)C2C1=O)Nc1ccc(S(=O)(=O)N2CCCCC2)cc1 (stereo not drawn)	none (no result: CYP2C19 inh, CYP2C9 inhib, CYP2C19 act, CYP2C9 act)
CCCCNC(=O)c1sc2ncnc(N3CCc4ccccc4C3)c2c1C	CYP2C9 inhib 94
Nc1ccc(S(=O)(=O)c2cccc(N)c2)cc1	CYP2C9 act 2.4
COc1ccc(N(CC(=O)NCc2ccccc2OC)S(=O)(=O)c2c(C)nn(C)c2C)cc1	CYP2C19 inh 66, CYP2C9 inhib 94
COc1ccc(NC(=O)C2CCCN(S(=O)(=O)c3cccc4nonc34)C2)cc1 (stereo not drawn)	none
O=S(=O)(c1ccccc1Cl)N1CCCC(c2nc(-c3cccnc3)no2)C1 (stereo not drawn)	CYP2C19 inh 95, CYP2C9 inhib 79
CN(C(=O)COC(=O)c1ccc(NS(=O)(=O)c2cccs2)cc1)C1CCCCC1	none (no result: CYP2C19 inh, CYP2C9 inhib, CYP2C19 act, CYP2C9 act)
CCOc1ccc(NC(=O)CN(c2ccc([N+](=O)[O-])cc2)S(=O)(=O)c2ccccc2)cc1	none (no result: CYP2C19 inh, CYP2C9 inhib, CYP2C19 act, CYP2C9 act)
COc1cc(CNc2ccccc2SC)cc(OC)c1OC	CYP2C19 inh 95, CYP2C9 inhib 89
CCC(=O)Nc1nnc(SCc2ccc(F)cc2)s1	none (no result: CYP2C19 inh, CYP2C9 inhib, CYP2C19 act, CYP2C9 act)
Cc1cnc(C(=O)OCC(=O)c2csc(N3CCCCC3)n2)cn1	none
COc1ccc(-c2cc(C(=O)NCc3cccnc3)no2)cc1	CYP2C9 inhib 57.5
CCCC(c1nnnn1C1CCCC1)N1CCN(c2ccccc2F)CC1 (stereo not drawn)	CYP2C19 inh 80, CYP2C9 inhib 97
Cc1cc2ccccc2c(=O)n1CC(=O)NC1CCCCCC1	CYP2C19 inh 64
COc1ccc(S(=O)(=O)n2nc(OC(=O)C3CCCCC3)cc2N)cc1	none
O=[N+]([O-])c1cccc(C(=Nc2ccc(Cl)cc2)NO)c1	CYP2C19 inh 87.9, CYP2C9 inhib 71.3
CC(Sc1nc2ccccc2s1)C(=O)Nc1ccc2c(c1)OCO2 (stereo not drawn)	none (no result: CYP2C19 inh, CYP2C9 inhib, CYP2C19 act, CYP2C9 act)
O=c1c2ccccc2cnn1Cc1n[nH]c(=S)n1-c1ccc(Cl)cc1Cl	none (no result: CYP2C19 inh, CYP2C9 inhib, CYP2C19 act, CYP2C9 act)
Cc1ccc2nsnc2c1NS(=O)(=O)c1c(C)ccc2nsnc12	CYP2C9 inhib 56
N/C(Cc1ccc([N+](=O)[O-])cc1)=N\OC(=O)C(c1ccccc1)c1ccccc1	CYP2C9 inhib 54
CCOC(=O)C1=C(NC(=O)c2ccc(Br)o2)Nc2ccccc2N=C1	CYP2C9 inhib 60.0

Source: PubChem BioAssay (several laboratories)
